The whole screen tested about 53,000 sequences, of which about 3,700 (7%) were called active. This is one part of a sample in which actives are shown more often than they occur.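 The calls were made as follows: active = gene knockdowns whose robust z-score for IL-1 alpha signal is at least 2 or at most -2, so actives lie on both sides; inactive = the rest.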
assay: Components of the Cytosolic LPS Sensing Pathway: Gene Identification via Genome-wide siRNA Screen; conditions: RAW264.7 macrophages, IL-1a HTRF, actives lie on both sides, screened at 100 nM (by protocol), cells primed 5 h with Pam3CSK4 first;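 also: robust z of the log signal after scaling to non-targeting control siRNA wells of the plate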
Procedure, shortened: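 RAW264.7; siRNA 100 nM final, RNAiMAX, 48h 37 degrees C; Pam3CSK4 5 h; LipidA + TransIT-TKO 24 h; IL-1a HTRF; CellTiter-Glo viability; robust z vs negative-control median.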

z-score, active:
GGAAUGGGAUAGAUUUGUUTT against Ung 2.51
GGAGACUUCAGUGCCUCUUTT against Slc16a11 2.45
GGUAACCAUGAUGAUGACATT against Tmem38b -2.05
GAGCUAAGCAAGAUGCUAGTT against Sox17 3.97
GGACAAUUACAUCCAGCCUTT against 2610528J11Rik -2.11
GCCGUACCAUGUAAUGCCATT against Naa60 -2.05
GGCAAACGAAACACUAGCATT against Cacna1d 4.94
GGUUCUGGUUUAGAUGCUATT against H2aw 2.36
GGGCGUAGAAACAGCAACUTT against Ushbp1 -2.14
GCAGGUUUAACAACUUACUTT against Dmgdh 3.07
GGUGCAAAUGUUCUCAUCUTT against Mfsd4b1 2.11
GGGUUACAAUAACUGGACATT against Ggcx 2.32
GGCAAGAGAAUUCAGAUCUTT against Slc5a1 2.91
GCUCGAACAUAGCAGCAAGTT against BC061195 -2.11
GGUUGUCUGGAAUUUCCAUTT against Immp2l 3.81
GGGCUAUCUUCUGAUUGGCTT against Zp3r -2.45
GGGCGAAAACCAUUCAAAUTT against Zfp112 3.38
GGCCUUACUCUUAAGUUCUTT against Brf1 3.7
CCAUAUACCCUCGAUGCCATT against Abhd16b -2.76
GGUUGAAGGAGUGUUUUAUTT against Rtcb 2.09
GGGACAAGUUCAUCUGAUATT against Rin1 2.06
GGAAUUCUCUCAGCAGAAGTT against 1110038F14Rik -2.17

z-score, inactive:
CGGAUUCAUCAGUUUGGUATT against Cdc7 0.274
GGUUCGACUUUCUUUGCCATT against Ola1 -0.614
GGUUUUGAGUGAGAAAUGGTT against Plekhb2 -0.414
GCCUUACAACAAGCAACACTT against Esrp1 -0.385
GCCAUCUCUAUGUUGUUGATT against Smtnl2 -0.108
GCGUGGAGUCUUCAGUCAUTT against Vhl -0.101
CCAUUUACCCAUGCGGCUATT against Creb3l2 -1.94
GGCAUGAGACAAGCUAGUCTT against Mrgpre -0.463
GCGGCCUUCGAAGAUAUUCTT against Pnliprp2 -0.144
GGAAAUGUCAUGACCUUGATT against Tnfaip6 -1.89
GGUUAAAUCCCUGAUGUAUTT against Ptdss1 -0.613
GGGUAACUAUUGGACUAACTT against Gabrq -0.262
GGCAUUAUGAGCAUCUCGGTT against Tnfrsf11a -0.394
GGGCUACUACAAUGAGUACTT against Phospho1 0.412
GCGACUUCGCUAUAUCAAGTT against Samhd1 1.65
GGCAGACUCUGCCUACUUATT against Utf1 1.01
CCAUCUCUCCAAAGGGCUGTT against Olfr32 0.056
GGUAACACAGAAGAAAUCUTT against Higd1a -0.0444
GGGAAAUGUUGUAGUAGAUTT against Rars2 0.535
GGAACUGUUUGACAGUGAGTT against Pex19 -0.811
GGUUUAAGAAAAAAGGAGCTT against Rab43 -0.182
GGAGAAAUUCAAACAAGUATT against 4930503B20Rik 0.275
CCGAACCUUCAGCUACACATT against Keap1 0.0133
GGACUUUAGUGACAGCUAUTT against Fam243 -0.233
GGCAAAGACGACCUCUCACTT against Vtcn1 -1.56
GGUUACCACACUAUGUUACTT against Tbc1d2b 0.454
GGAUUAAGAAAGAAACAGGTT against Zfp438 -0.387
GGCUUGAUGGGCUUUUUGCTT against Ndufb8 0.285
GGACUUGGGUUUCAAUUCCTT against Ddx27 -0.876
GCGACAUCACAAGAAUCGATT against Fancd2 -0.979
GGAGAAUGAGAUCAACCUGTT against Pah 0.618
GGACCAUAAGCACAUGAUUTT against Prl7c1 0.668
GCGAUUCGUCUUCGAGUUCTT against Fam161a 0.483
GCUUAUUUGUGGUACACGGTT against D030056L22Rik 0.112
GGGCUACUCAAAGAAGAUATT against Galnt5 -0.357
GGGAAAAAUGGUCAGAUUATT against Colgalt2 -1.08
GGGUAUUUCCACUUCAUAGTT against Acsm2 1.59
GGUACAACAAAAAUGUGACTT against Vmn1r73 -1.39
GGUUAUUCAAAAAUGCAACTT against Rcor1 -0.559
CCGGAGUAACUCUCUAACATT against Apbb3 -0.291
GCAAGAUCCAGCCCUAUCATT against Usp17lc -0.439
GGAUGGAGAAGUUUACUACTT against Yap1 0.714
GCGUGUAUACCAGCCUUACTT against Egfl7 0.0437
GGAUACAAAUCAGGUUCUCTT against Kansl2 0.0399
CCUAUUGAUUGUAUAUCCATT against Emc2 -0.429
GCUACCUCUUGCAUGGGAGTT against Bivm -0.0737
GCCACAUCCUAUGUGAUGATT against Olfr1349 -0.647
GGAAAGGAAUCCAAAAAUCTT against Lias -0.42
CCCAGCUCAGGUUUCUAUGTT against Dact2 0.0333
GGACCAAGAGGACAUUACCTT against Tbl3 -0.971
CGAGAAGGAUAUAAUUGUUTT against Klhl18 0.449
GGACUAAUCCCAUUUUCUUTT against Zfp422 -0.292
GCUAUUGGGUAAUUUGCUUTT against Slco4a1 0.436
GCAAAACUUGGAACGAUUUTT against Ddx1 0.153
GGCCAUGGUUCUAUAGGACTT against Zbtb37 0.764
CGGGAAGAGUACUUGUUUUTT against Cfl1 0.153
GGCUGUGGUGAAGACUUUCTT against Cd81 -1.06
GGCUUCGCUCUGGUUUACUTT against Rap1b 0.323
GGGACAGUAGAAGAUGUAGTT against Got2 -0.706
GGUGGAACACAUAUUUUAATT against Tbc1d13 0.837
GGAAUAGGGAGGUAACCAGTT against Olfr1394 0.0525
GGACAGCUCUCUUUAGUCUTT against Erf -1.78
CCUUUCAAGGAGAUAUAAUTT against Gcm2 0.65
GCCCAAAGGUCAAGGAUAUTT against Rptn -0.036
CCACUACAACAACACUUAUTT against Keg1 0.84
GGAGCCUUUAAUCUCAUUATT against Wbp1 -0.463
GGAGUAUGUGGAAUGUCUATT against Creb3l1 -0.903
GGCCUAAUGAAUUUGGUCATT against Ubxn7 0.93
GGAGGUGUGGCAUCUGGAUTT against Gsn 1.19
CCAAUAAGGCAUAUGUUUUTT against Scarb2 -0.608
CCGGGUAGUCUUUUUGGUGTT against 9130019O22Rik -1.72
GGAUCAAUUGGCACUAGACTT against Zfp787 -1.31
GGAGUGAGACAAGUGUAUGTT against Sprr1a -0.0345
GGAAGAAUCUGAUUCGUAATT against Snapc5 -1.28
GGUACUUCCUACCUAACAGTT against Nipa1 -0.235
GGCAGAACACCUUCUUAGUTT against Dars2 -0.425
GGAUUAUGGACCUCUUGGUTT against 4930595M18Rik 0.554
GGUGUCAGGAUUUUAUAACTT against Etfbkmt -0.182
GCUCGUUGCAUAAAAAGAGTT against Creg2 -0.286
UACUUGUAGCCAUGGCUCUTT against Olfr685 0.334
GCACUUACUCUUCAACGGGTT against Yae1d1 1.87
GGGUUCUUUCACUGAACGATT against Pskh1 0.9
GGAGUAGGAACAAAAAUUGTT against Polb -0.153
GGUUACCUAUUGGAUGACATT against Muc19 -1.43
GCGUAUAGUUUCGAGAAAUTT against Mettl8 0.46
CCUGUUCUGUUAUCAACGGTT against Plxdc1 0.123
